In PubChem BioAssay (NCI):
Compounds without any hit were thinned out: in the full panel of roughly 83,000, 20% have a hit.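 Results are percent growth after 48 hours of single-concentration exposure. 100 means growth as in untreated cells, lower positive values show inhibition; negative values down to -100 show cell death.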 Activity calls are given as the source filed them. Rule for the calls: active = growth percent below 10; inactive = the rest.

Experiments:
Test in all cases: NCI-60 one-dose screen, 48 h (100 = growth as untreated, 0 = no growth, -100 = all killed)
Conditions in all cases: 10 µM unless noted
[1] = tested on: HCT-15 colon
[2] = tested on: SNB-75 CNS
[3] = tested on: SNB-19 CNS
[4] = tested on: PC-3 prostate
[5] = tested on: UACC-62 melanoma
[6] = tested on: SK-MEL-28 melanoma
[7] = tested on: SN12C renal
[8] = tested on: TK-10 renal
[9] = tested on: ACHN renal
[10] = tested on: CAKI-1 renal
[11] = tested on: A498 renal
[12] = tested on: CCRF-CEM leukemia
[13] = tested on: MOLT-4 leukemia
[14] = tested on: U251 CNS
[15] = tested on: SK-MEL-5 melanoma
[16] = tested on: LOX IMVI melanoma
[17] = tested on: SK-MEL-2 melanoma
[18] = tested on: EKVX NSCLC
[19] = tested on: UO-31 renal
[20] = tested on: HT29 colon

Measured: growth

CN1CCc2c(c3ccccc3c3ccccc23)C1
inactive: [1] 31.3% | [2] 66.1% | [3] 66.2% | [4] 64% | [5] 61.3% | [6] 87.4% | [7] 42.7% | [8] 60.9% | [9] 25.7% | [10] 56.1% | [11] 62.9%
active: [12] -38.4% | [13] 6.11%

COc1ccc2nc(-n3nc(C)cc3C)c(-n3nc(C)cc3C)nc2c1
inactive: [1] 102% | [3] 102% | [14] 106% | [4] 105% | [15] 100% | [5] 105% | [16] 101% | [6] 107% | [17] 111% | [18] 91.7% | [7] 104% | [19] 86.5% | [8] 113% | [9] 113% | [10] 93.4% | [11] 96.7% | [13] 104%

Cc1ccc(S(=O)(=O)N2CCc3ccc(O)c4c3C2CCc2ccccc2-4)cc1 (stereo unspecified)
inactive: [1] 102% | [2] 91.6% | [3] 98.9% | [14] 102% | [4] 95.4% | [15] 105% | [5] 90.2% | [16] 98.7% | [6] 107% | [18] 104% | [7] 100% | [19] 67.6% | [8] 111% | [9] 93.4% | [10] 88.3% | [11] 111% | [12] 83% | [13] 77.5%

COc1cc(-c2nc(Nc3nc4ccccc4[nH]3)nc(N)c2C#N)cc(OC)c1OC
inactive: [1] 59.1% | [2] 29.2% | [3] 69.2% | [14] 56.8% | [4] 44.7% | [5] 44.5% | [16] 69.5% | [6] 72% | [17] 59.2% | [18] 74.5% | [7] 92.8% | [19] 69.9% | [8] 80.6% | [9] 61.7% | [10] 56.9% | [12] 70.1%

CN1CCc2cccc3c2C1Cc1ccc(O)c(O)c1-3 (stereo unspecified)
inactive: [20] 76.2% | [2] 83.6% | [3] 111% | [14] 99.9% | [4] 65.6% | [15] 97.5% | [5] 105% | [16] 67.8% | [6] 115% | [17] 117% | [18] 75.4% | [7] 88.4% | [19] 64.2% | [8] 129% | [9] 73% | [10] 63.4% | [11] 103% | [12] 37.9%

COc1ccc(-n2ncc3c4nc(OC)c(S(=O)(=O)c5ccccc5)cc4ccc32)cc1
inactive: [20] 70.3% | [3] 64.9% | [4] 79.4% | [15] 90.4% | [5] 59.9% | [16] 86.1% | [6] 71.6% | [17] 65.9% | [7] 93% | [19] 76.4% | [8] 88.2% | [9] 44.2% | [10] 88.7% | [11] 43.3% | [13] 98.4%
active: [2] 6.98%

O=C(COc1ccc(/C=C2\CSc3ccccc3C2=O)cc1)c1ccc(Cl)cc1
inactive: [20] 121% | [2] 108% | [14] 104% | [15] 116% | [5] 83% | [16] 95% | [6] 124% | [17] 95.1% | [18] 122% | [7] 103% | [19] 89.8% | [8] 113% | [9] 99% | [10] 96.5% | [11] 105% | [12] 93.9% | [13] 82.1%

Cc1ccc(S(=O)(=O)N2C/C(=C\c3cc(F)cc(F)c3)C(=O)/C(=C/c3cc(F)cc(F)c3)C2)cc1
active: [20] -48.7% | [2] -41.6% | [3] -61.7% | [14] -97.9% | [4] -60.3% | [15] -59.6% | [5] -91.1% | [16] -94.5% | [6] -80.1% | [17] -25.9% | [7] -73.9% | [19] -90.5% | [8] 8.08% | [9] -91.4% | [10] -7.75% | [11] -25.7% | [12] -9.43% | [13] -5.52%

CCC(=O)Nc1nnc(Cc2ccc(OC)c(OC)c2)s1
active: [20] -46.9% | [2] -83.3% | [3] 2.39% | [14] -52.9% | [4] 9.29% | [5] -3.8% | [6] -97.7% | [17] -6.77% | [7] 2.77% | [8] -37.7% | [9] 4.03% | [10] -33.6%
inactive: [15] 46.6% | [16] 15.6% | [19] 19.6% | [11] 85.2% | [12] 38.3% | [13] 48.9%
